Measured values reported in PubChem BioAssay (NCI).
About 83,000 compounds went through this panel and 20% of them were active in at least one assay; those are over-represented in the sample as a whole.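 Values shown are percent growth following 48 h exposure of cells in 96-well plates to a single concentration of compound; below 10 was considered active.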 A number with no mark means an inactive call. Activity calls are given as the source filed them.

system: OVCAR-3 ovarian; test: NCI-60 one-dose screen, 48 h (100 = growth as untreated, 0 = no growth, -100 = all killed); conditions: 10 µM unless noted

Row | SMILES | growth
1 | CC1=CC[C@@H]2C(C)(C)C(=O)CC[C@@]2(C)[C@@H]1COc1ccc2ccc(=O)oc2c1 | 72.5%
2 | COc1ccc(/C=C2\N=C(Nc3ccccc3)N(NC(=O)c3ccccn3)C2=O)cc1 | 105%
3 | COc1ncc(-c2ccc3nccc(C#CCCCCC(=O)NO)c3c2)cc1NS(=O)(=O)c1ccc(F)cc1F | -31.6% (active)
4 | COc1ccc2c(c1)C(C)Cc1c(Cl)ncnc1N2C (stereo not drawn) | 2.22% (active)
5 | CC[C@@H]1NC(=O)[C@@H]2CCCCN2C(=O)[C@@H]2CCCN2C(=O)[C@@H](NC(=O)[C@H](Cc2cc(F)cc(F)c2)NC(=O)Nc2ccc(C3CC3)cc2F)[C@H](C)OC(=O)[C@@H]2C[C@@H](C)CN2C1=O | 6.44% (active)
6 | CCN(CC)c1cc(N)c(Cc2c(N)cc(N(CC)CC)cc2Cl)c(Cl)c1 | 47.2%
7 | O=C1COCCN1c1ccc(Nc2nc(Cl)nc(N3CCOCC3)n2)cc1 | 103%
8 | Cn1cc(-c2nnc(-c3cn(C)c4ncc(Br)cc34)s2)c2cc(Br)ccc21 | 100%
9 | Nc1ccc2c(c1)Cc1cc(NC(=O)C(F)(F)F)ccc1-2 | 99.5%
10 | COc1ccc(-c2cc(-c3ccc(Cl)cc3)nc(NCCCCNc3ccnc4cc(Cl)ccc34)n2)cc1 | 96%
11 | C#C[C@]1(O)CC[C@H]2[C@@H]3CC=C4c5nc(Nc6ccc(OC)cc6OC)sc5CC[C@]4(C)[C@H]3CC[C@@]21C | 26.4%
12 | CNC(=O)c1cc(Oc2ccc3nc(NC(=O)c4ccc5ncccc5c4)sc3c2)ccn1 | 98.9%
13 | COc1ncc(-c2ccc3nccc(C#CCCCCC(=O)O)c3c2)cc1NS(=O)(=O)c1ccc(F)cc1F | 19.8%
14 | CCc1ccc(C2=C/C(=C/c3ccccc3)C(=O)N2CCc2ccc(S(N)(=O)=O)cc2)cc1 | 109%
15 | Cc1ccc(-c2cn(C/C=C3\C=CN(S(=O)(=O)c4ccccc4)CC3)nn2)cc1 | 108%
16 | CCN1c2ccccc2C(Cl)(c2ccc(N(C)C)cc2)c2ccccc21 | 23.2%
17 | COc1ccc(-c2ccc(NNC(=O)c3ccc(F)cc3)nn2)cc1OC | 78.6%
18 | c1ccc(-c2nnc(-c3c[nH]c4ncccc34)s2)cc1 | 88.5%
19 | COc1c(B(O)O)cccc1-c1nc2ccc3[nH]ncc3c2c2c1CCC2 | 89.8%

Row | SMILES | growth
20 | O=C1/C(=C\c2cccn2Cc2ccccc2)c2ccccc2N1c1c(Cl)cccc1Cl | 7.01% (active)
21 | CN(C)c1ccc(-c2ccc(-c3ccc(C(=N)N)cc3)s2)cc1 | -85.3% (active)
22 | CC(C)(C)c1cc(C(=O)Nc2ccc(C(=O)NCCN)cc2)cc(C(C)(C)C)c1 | 54.6%
23 | CC1=CC[C@@H]2C(C)(C)[C@@H](O)CC[C@@]2(C)[C@@H]1COc1ccc2ccc(=O)oc2c1 | 41.2%
24 | CCn1cc(-c2cc(-c3ccc(Cl)cc3)nc(N)n2)c(-c2ccc(Br)cc2)n1 | 88.5%
25 | COc1cc(-c2cc(-c3ccc(Nc4ncnc5cc(Cl)ccc45)cc3)nc(N3CCCCC3)n2)cc(OC)c1OC | 107%
26 | Cn1cc(-c2nnc(-c3ccccc3)s2)c2cc(Br)cnc21 | 84.5%
27 | CC(=O)Nc1ccc2nc3ccc(NC(C)=O)cc3[n+](-c3ccccc3)c2c1 | 49.2%
28 | Cc1cccc(C[C@H](NC(=O)Nc2ccc(Cl)cc2F)C(=O)N[C@@H]2C(=O)N3C[C@H](O)C[C@H]3C(=O)N3CCCC[C@H]3C(=O)N[C@@H](C)C(=O)N3C[C@H](C)C[C@H]3C(=O)O[C@H]2C)c1 | -26.4% (active)
29 | COc1ccc(NC(=S)NNc2ccc(-c3ccc(OC)c(OC)c3)nn2)cc1 | 110%
30 | Cn1cc(-c2nnc(-c3cn(C)c4ncccc34)s2)c2ccccc21 | 40.1%
31 | Fc1cc2[nH]ncc2c2c3c(c(-c4cn[nH]c4C(F)(F)F)nc12)C1CCC3C1 (stereo not drawn) | 10.6%
32 | COc1ccc2nc3cc(Cl)ccc3c(Nc3ccc(O)cc3)c2c1 | 83%
33 | CCOC(=O)n1cc(C2=C(c3ccc(OC)c(OC)c3)COC2=O)c2ccccc21 | -42.6% (active)
34 | C[n+]1c(-c2ccccc2)c2cc(N)ccc2c2ccccc21 | 69.7%
35 | Fc1cc2[nH]ncc2c2c3c(c(-c4cn[nH]c4)nc12)CCCC3 | 7.22% (active)
36 | CCN(CC)c1ccc2cc(NC(=O)OCCNC(=O)CCNC(=O)[C@H](CC(C)C)NC(=O)C(C)(C)NC(=O)C(C)(C)NC(=O)[C@H](CC(C)C)NC(=O)CCNC(=O)C(C)(C)NC(=O)[C@H](CC(C)C)NC(=O)CCNC(=O)[C@@](C)(CC)NC(=O)[C@H](C)NC(=O)CCNC(=O)C(C)(C)NC(=O)[C@H](C)NC(=O)[C@@H]3CCCN3C(=O)[C@@](C)(CC)NC(=O)[C@H](Cc3ccccc3)NC(=O)C3CCCN3C(=O)C(C)(C)NC(=O)C3CCCN3C(=O)C(C)(C)NC(C)=O)c(=O)oc2c1 (stereo partly drawn) | -100% (active)
37 | COc1cc(NCc2cn(-c3ccc(C(=O)O)cc3)nc2-c2ccc(C(=O)O)cc2)cc(OC)c1OC | 106%
38 | CC(C)CCSc1nc(N)nc2nc[nH]c12 | 103%
